According to the supplement of paper PMC12582362:
Structures can show the parent of a compound that is named as a salt. About 30 (2%) of roughly 1,500 compounds showed activity.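 The calls were made as follows: active = robust z-score below -2; a few such results were not called.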 The entries come from a sample that favours actives as a whole.

What follows are compounds tested on optoTopBP1 Flp-In 293 T-REx (HEK293) cells (assay: light-induced TopBP1 condensate (nuclear foci) count, plate-normalised robust z-score vs non-control wells; higher = more TopBP1 condensates (negative = condensation inhibitor), active = hit call of the paper). Conditions: 10 µM; incubation time 2 h.

| Structure (SMILES) | light-induced TopBP1 condensate (z-score) |
| --- | --- |
| CCOC(=O)[C@H](CCc1ccccc1)N[C@@H](C)C(=O)N(CC(=O)O)C1Cc2ccccc2C1 [Delapril Hydrochloride] | 0.988 (inactive) |
| COC(=O)Nc1nc2cc(C(=O)c3ccc(F)cc3)ccc2[nH]1 [Flubendazol] | -2.01 (active) |
| CC(C)N1CCN(c2ccc(OCC3COC(Cn4cncn4)(c4ccc(Cl)cc4Cl)O3)cc2)CC1 (centres undefined) [Terconazole] | -0.114 (inactive) |
| C=C1C[C@H]2[C@@H]3C=C(C)C4=CC(=O)CC[C@]4(C)[C@H]3CC[C@]2(C)[C@@]1(OC(C)=O)C(C)=O [Melengestrol acetate] | -0.246 (inactive) |
| O=C(Cn1c(=O)sc2ccc(Cl)cc21)N1CCN(CCO)CC1 [Tiaramide Hydrochloride] | 0.609 (inactive) |
| CN[C@@H]1[C@H](O)[C@H](NC)[C@H]2O[C@@]3(O)C(=O)C[C@@H](C)O[C@H]3O[C@@H]2[C@H]1O [Spectinomycin dihydrochloride] | 0.546 (inactive) |
| NCCCC(O)(P(=O)(O)O)P(=O)(O)O [Alendronate sodium] | -0.706 (inactive) |
| CCCC(=O)N1CCCN(c2nc(N)c3cc(OC)c(OC)cc3n2)CC1 [Bunazosin hydrochloride] | 0.537 (inactive) |
| COc1c(O)cc2c(c1O)[C@@H]1O[C@H](CO)[C@@H](O)[C@H](O)[C@H]1OC2=O [Bergenin] | -0.755 (inactive) |
| CC(C)=C/C(C)=N/Nc1nncc2ccccc12 [Budralazine] | -0.574 (inactive) |
| COc1cc(C(=O)NC2CCCNC2)cc(OC)c1OC (stereo not drawn) [Troxipide] | -0.997 (inactive) |
| CC(=O)OCC(=O)[C@@]1(O)[C@H](C)C[C@H]2[C@@H]3CCC4=CC(=O)C=C[C@]4(C)[C@@]3(F)[C@@H](O)C[C@@]21C [Dexamethasone acetate] | 0.214 (inactive) |
| COc1ccc(CN(CCN(C)C)c2ccccn2)cc1 [Pyrilamine maleate] | -1.49 (inactive) |
| CC[N+](C)(CC)CCC[n+]1c(-c2ccccc2)c2cc(N)ccc2c2ccc(N)cc21 [Propidium iodide] | -3.58 (active) |
| OC(CNCC(O)C1CCc2cc(F)ccc2O1)C1CCc2cc(F)ccc2O1 (centres undefined) [Nebivolol hydrochloride] | -0.227 (inactive) |
| Cc1ccc(C(=O)c2cc(O)c(O)c([N+](=O)[O-])c2)cc1 [Tolcapone] | -0.692 (inactive) |
| CC(C)(CO)[C@@H](O)C(=O)NCCC(=O)NCCSSCCNC(=O)CCNC(=O)[C@H](O)C(C)(C)CO [Pantethine] | 0.505 (inactive) |
| CCC[C@@H]1C[C@@H](C(=O)N[C@@H]([C@H]2O[C@H](SC)[C@H](O)[C@@H](O)[C@H]2O)[C@H](C)Cl)N(C)C1 [Clindamycin hydrochloride] | 0.556 (inactive) |
| CC(=O)CC(c1ccccc1)c1c(O)c2ccccc2oc1=O (stereo not drawn) [Warfarin] | 0.476 (inactive) |
| CC(=O)OCC(=O)[C@@]12OC3(CCCC3)O[C@@H]1C[C@H]1[C@@H]3CCC4=CC(=O)C=C[C@]4(C)[C@@]3(F)[C@@H](O)C[C@@]12C [Amcinonide] | 0.776 (inactive) |

| Structure (SMILES) | light-induced TopBP1 condensate (z-score) |
| --- | --- |
| CN[C@@H]1[C@H](O[C@H]2[C@H](O[C@H]3[C@H](O)[C@@H](O)[C@H](N=C(N)N)[C@@H](O)[C@@H]3N=C(N)N)O[C@@H](C)[C@]2(O)C=O)O[C@@H](CO)[C@H](O)[C@H]1O [Streptomycin sulfate] | -0.213 (inactive) |
| Cc1onc(-c2ccccc2)c1-c1ccc(S(N)(=O)=O)cc1 [Valdecoxib] | -1.03 (inactive) |
| Cc1ccc2c(Cl)cc(Cl)c(O)c2n1 [Chlorquinaldol] | -9.09 (active) |
| O=C(O)c1ccccc1Nc1cc(Cl)ccc1C(=O)O [Lobenzarit disodium] | 0.707 (inactive) |
| CC1=C(C)C(=O)C(C(CCCCCC(=O)O)c2ccccc2)=C(C)C1=O (stereo not drawn) [Seratrodast] | -1.1 (inactive) |
| Cc1nccn1CC1CCc2c(c3ccccc3n2C)C1=O (stereo not drawn) [Ondansetron Hydrochloride] | 1.05 (inactive) |
| CCc1ccc(C(=O)C(C)CN2CCCCC2)cc1 (centres undefined) [Eperisone HCl] | 1.18 (inactive) |
| CCN(CC)CCCC(C)Nc1c2ccc(Cl)cc2nc2ccc(OC)cc12 (centres undefined) [Quinacrine dihydrochloride hydrate] | -3.15 (active) |
| COc1cccc(CCc2ccccc2OCC(CN(C)C)OC(=O)CCC(=O)O)c1 (centres undefined) [Sarpogrelate hydrochloride] | 0.789 (inactive) |
| Cc1ccc(C)c(OCCCC(C)(C)C(=O)O)c1 [Gemfibrozil] | 0.575 (inactive) |
| CN(C)c1cc(NC(=O)CNC(C)(C)C)c(O)c2c1C[C@H]1C[C@H]3[C@H](N(C)C)C(O)=C(C(N)=O)C(=O)[C@@]3(O)C(O)=C1C2=O [Tigecycline] | 0.904 (inactive) |
| CN[C@@H]1[C@@H](O[C@H]2O[C@H](CO)[C@@H](N)[C@H](O)[C@H]2O)OC2C[C@@H](N)[C@@H](O[C@H]3[C@H](O)[C@@H](O)[C@H](N)C[C@@H]3N)OC2[C@@H]1O (some centres undefined) [Apramycin] | 0.974 (inactive) |
| Cc1cccn2c(=O)c(-c3nnn[nH]3)cnc12 [Pemirolast potassium] | 0.448 (inactive) |
| NC(=O)c1ncn([C@@H]2O[C@H](CO)[C@@H](O)[C@H]2O)c1O [Mizoribine] | -0.419 (inactive) |
| CC(NCCC(c1ccccc1)c1ccccc1)c1ccccc1 (stereo not drawn) [Fendiline hydrochloride] | -2.06 (active) |
| CC(C)c1nc(CN(C)C(=O)N[C@H](C(=O)N[C@@H](Cc2ccccc2)C[C@H](O)[C@H](Cc2ccccc2)NC(=O)OCc2cncs2)C(C)C)cs1 [Ritonavir] | -1.47 (inactive) |
| COc1cc(N)cn[n+]1-c1ccccc1 [Amezinium metilsulfate] | 0.428 (inactive) |
| Cc1ncc([N+](=O)[O-])n1CC(C)O (centres undefined) [Secnidazole] | 0.994 (inactive) |
| CC1(C)O[C@@H]2C[C@H]3[C@@H]4CCC5=CC(=O)C=C[C@]5(C)[C@H]4[C@@H](O)C[C@]3(C)[C@]2(C(=O)CO)O1 [Desonide] | -0.951 (inactive) |
| CO[C@H]1/C=C/O[C@@]2(C)Oc3c(C)c(O)c4c(c3C2=O)C2=NC3(CCN(CC(C)C)CC3)NC2=C(NC(=O)/C(C)=C\C=C\[C@H](C)[C@H](O)[C@@H](C)[C@@H](O)[C@@H](C)[C@H](OC(C)=O)[C@@H]1C)C4=O [Rifabutin] | -0.0256 (inactive) |

| Structure (SMILES) | light-induced TopBP1 condensate (z-score) |
| --- | --- |
| CNC(=O)c1c(I)c(C(=O)NCC(=O)Nc2c(I)c(C(=O)O)c(I)c(C(=O)NCCO)c2I)c(I)c(N(C)C(C)=O)c1I [Ioxaglic acid] | 1.43 (inactive) |
| N[C@@H]1CCCCN(c2c(F)cc3c(=O)c(C(=O)O)cn(C4CC4)c3c2Cl)C1 [Besifloxacin hydrochloride] | -0.0694 (inactive) |
| COc1ccc(C2C(=O)c3ccccc3C2=O)cc1 [Anisindione] | 0.789 (inactive) |
| CN(C)CCN(Cc1ccc(Cl)cc1)c1ccccn1 [Chloropyramine hydrochloride] | -0.941 (inactive) |
| CN(C)[C@@H]1C(O)=C(C(N)=O)C(=O)[C@@]2(O)C(O)=C3C(=O)c4c(O)cccc4[C@@](C)(O)[C@H]3C[C@@H]12 [Tetracycline hydrochloride] | 0.0489 (inactive) |
| CN(C)c1ccc2nc3ccc(=[N+](C)C)cc-3sc2c1 [Methylene blue] | -8.05 (active) |
| C[C@]12CCC(=O)C=C1C=C[C@@H]1[C@@H]2CC[C@@]2(C)[C@H]1CC[C@@]21CCC(=O)O1 [Canrenone] | 0.252 (inactive) |
| CCCOc1ccc2[nH]c(NC(=O)OC)nc2c1 [Oxibendazol] | -3.01 (active) |
| CN(C)CC/C=C1/c2ccccc2COc2ccc(CC(=O)O)cc21 [Olopatadine hydrochloride] | 0.52 (inactive) |
| OCCOCCN1CCN(C2=Nc3ccccc3Sc3ccccc32)CC1 [Quetiapine hemifumarate] | 0.443 (inactive) |
| OCC(CO)N[C@H]1C[C@](O)(CO)[C@@H](O)[C@H](O)[C@H]1O [Voglibose] | 1.28 (inactive) |
| CCc1c2c(nc3ccc(OC(=O)N4CCC(N5CCCCC5)CC4)cc13)-c1cc3c(c(=O)n1C2)COC(=O)[C@]3(O)CC [Irinotecan hydrochloride trihydrate] | 1.07 (inactive) |
| CC(=O)N[C@@H](CC(=O)N[C@@H](CCC(=O)O)C(=O)O)C(=O)O [Spaglumic acid] | 1.44 (inactive) |
| C=C(NC(=O)C(=C)NC(=O)c1csc(C2=N[C@@H]3c4csc(n4)[C@H]4NC(=O)c5csc(n5)[C@H]([C@](C)(O)[C@@H](C)O)NC(=O)[C@H]5CSC(=N5)/C(=C/C)NC(=O)[C@H]([C@@H](C)O)NC(=O)c5csc(n5)[C@]3(CC2)NC(=O)[C@H](C)NC(=O)C(=C)NC(=O)[C@H](C)NC(=O)[C@H]([C@@H](C)CC)N[C@@H]2C=Cc3c([C@H](C)O)cc(nc3[C@H]2O)C(=O)O[C@@H]4C)n1)C(N)=O [Thiostrepton] | -3.34 (active) |
| Clc1ccc(C(Cn2ccnc2)OCc2c(Cl)cccc2Cl)c(Cl)c1 (centres undefined) [Isoconazole] | 0.803 (inactive) |
| Oc1ccc(OCc2ccccc2)cc1 [Monobenzone] | -2.29 (active) |
| CC(C)Nc1cccnc1N1CCN(C(=O)c2cc3cc(NS(C)(=O)=O)ccc3[nH]2)CC1 [Delavirdine] | 0.915 (inactive) |
| NC[C@H]1O[C@H](O[C@H]2[C@H](O)[C@@H](O[C@H]3O[C@H](CO)[C@@H](O)[C@H](N)[C@H]3O)[C@H](N)C[C@@H]2N)[C@H](N)C[C@@H]1O [Tobramycin] | -0.114 (inactive) |
| COc1cc(C(=O)NCc2ccc(OCCN(C)C)cc2)cc(OC)c1OC [Trimethobenzamide hydrochloride] | -0.218 (inactive) |
